# CtBP-E1A inh = inhibitors of CtBP/E1A interaction; AlphaScreen GST-E1A/His-CtBP binding, 1536-well; stronger effect = lower value; activity change, % (no concentration beside the values); 340,000 tested, 0.49% active
#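 AlphaScreen with 125 nM GST-E1A and 125 nM His-CtBP (5X stocks) in Tris pH 8.0, 300 mM NaCl, BSA, Tween 20, TCEP. Compounds preincubated 2 h at 37 deg C, then glutathione donor/nickel acceptor beads added for 1 h at 37 deg C in dark.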
# Six1-Eya2 inh = blocks human Six1 binding to Eya2; Q15475+O00167; AlphaScreen GST-Six1/His-Eya2 binding, biochemical; stronger effect = lower value; activity change, % (no concentration beside the values); 360,000 tested, 0.56% active; AID 651725
#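 Six1/Eya2 binding was read as AlphaScreen signal after compounds were pinned into GST-Six1 plus His-tagged Eya2 (5X stock 250/500 nM) in pH 8.0 Tris/NaCl/TCEP buffer, beads added, then incubated 1 h, 37 C, dark.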
# KCNH2 WT inh = blocks the wildtype human KCNH2 potassium channel | 340,000 tested, 0.37% active | U2OS, BacMam KCNH2, thallium flux FluxOr; stronger effect = lower value | activity change, % at 1.84 µM | Q12809;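 active means maximum activity change below -70%; inconclusive means maximum activity change between -70% and -50%; inactive means maximum activity change above -50%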
# Target sequence (Q12809 whole entry, looked up): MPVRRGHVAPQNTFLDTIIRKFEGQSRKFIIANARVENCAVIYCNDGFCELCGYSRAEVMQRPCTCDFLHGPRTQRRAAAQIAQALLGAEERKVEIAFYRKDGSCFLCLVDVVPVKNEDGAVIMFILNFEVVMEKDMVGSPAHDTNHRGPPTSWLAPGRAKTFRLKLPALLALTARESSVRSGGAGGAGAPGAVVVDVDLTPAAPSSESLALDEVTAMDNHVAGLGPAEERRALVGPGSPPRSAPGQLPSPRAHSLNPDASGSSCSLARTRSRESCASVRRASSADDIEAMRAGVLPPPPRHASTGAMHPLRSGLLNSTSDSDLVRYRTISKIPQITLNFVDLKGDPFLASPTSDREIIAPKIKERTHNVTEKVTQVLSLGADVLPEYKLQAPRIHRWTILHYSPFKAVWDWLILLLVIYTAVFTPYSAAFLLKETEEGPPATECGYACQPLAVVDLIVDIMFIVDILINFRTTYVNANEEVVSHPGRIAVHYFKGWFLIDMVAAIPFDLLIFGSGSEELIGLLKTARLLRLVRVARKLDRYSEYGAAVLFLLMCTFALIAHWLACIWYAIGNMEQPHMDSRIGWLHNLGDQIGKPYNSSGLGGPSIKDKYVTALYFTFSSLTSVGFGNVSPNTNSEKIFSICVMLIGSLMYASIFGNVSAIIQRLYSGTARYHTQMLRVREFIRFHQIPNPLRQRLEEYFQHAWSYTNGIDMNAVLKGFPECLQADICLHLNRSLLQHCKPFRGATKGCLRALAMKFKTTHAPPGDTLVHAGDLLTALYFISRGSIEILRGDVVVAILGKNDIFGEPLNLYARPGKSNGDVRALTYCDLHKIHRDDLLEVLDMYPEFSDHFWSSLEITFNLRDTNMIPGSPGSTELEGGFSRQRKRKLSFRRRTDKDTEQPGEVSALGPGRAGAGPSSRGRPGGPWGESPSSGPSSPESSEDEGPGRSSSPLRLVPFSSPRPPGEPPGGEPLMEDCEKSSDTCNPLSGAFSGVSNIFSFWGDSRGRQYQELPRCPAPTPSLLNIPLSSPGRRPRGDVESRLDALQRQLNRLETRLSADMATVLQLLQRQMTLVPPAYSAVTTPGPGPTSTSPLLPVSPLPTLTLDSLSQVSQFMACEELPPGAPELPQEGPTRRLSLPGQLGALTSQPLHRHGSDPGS
#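 U2OS cells transduced with wild-type KCNH2 virus are loaded with FluxOr dye for 45 min, and thallium flux is measured in kinetic reads before and after stimulation buffer. Rate constants are normalized to DMSO controls.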
# KCNH2 3.1 inh = KCNH2 3.1 (human) potassium channel inhibition; activity change, % (tested at about 1.8 µM); 340,000 tested, 0.95% active; U2OS KCNH2 3.1, thallium flux FluxOr; stronger effect = lower value;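 active means maximum activity change below -70%; inconclusive means maximum activity change from -70% to -50%; inactive means maximum activity change above -50%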;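 further: thallium influx rate constant from kinetic fluorescence after stimulation buffer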
#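 U2OS cells transduced with KCNH2 3.1 mutant virus (1.77 x 10^8 /mL, 4 h), plated overnight at 37 C, loaded 45 min with FluxOr dye plus Red40 quencher. Thallium flux rate constant from kinetic reads after stimulation buffer, normalised to controls.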
# JMJD2E inh = JMJD2E (human) inhibition | B2RXH2 | JMJD2E catalytic domain, FDH-coupled NADH fluorescence (FDH is formaldehyde dehydrogenase) | Potency, µM (doses to about 57.1 µM), for the others: top-dose activity change, negative = inhibition, hits mostly inhibitors | 230,000 tested, 1.6% active; active means well fitted inhibition curve with a large enough effect, not every such curve was filed as active; inconclusive means small, poorly fitted or top-dose-only effect, or another doubt; inactive means no such curve, though single readings can be large or run the other way;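 further: potency means the concentration at half of the fitted maximal effect; 0% = wells with enzyme and -100% = buffer wells without enzyme; nearly all actives have a fitted effect of over 50% in size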
# The depositor's hits bear a star; i = inactive; u = inconclusive; x = no result shown. A selection: hits, their analogues and other compounds. The true share with any hit is near 2%. Unless noted, no stated cut-off is given here; in the data, active means activity change below about -65%; inconclusive means mostly about -30% to -63%; inactive means weaker than that. Unless noted, on the % scale 0 is the no-effect control and ±100 the full control effect.
SMILES,CtBP-E1A inh,Six1-Eya2 inh,KCNH2 WT inh,KCNH2 3.1 inh,JMJD2E inh
O=C(CSCc1cccc(Br)c1)N=Nc1c(O)[nH]c2ccccc12,-17.7,-11.3,-7.7,-0.3,-10.8%
O=C(CCN1C(=O)/C(=C/C=C/c2ccccc2)SC1=S)Nc1ccccn1,-1.0,-4.8,-2.4,4.0,-8.9%
Cc1ccc(S(=O)(=O)N2CCN(C(=O)COC(=O)c3cccnc3Cl)CC2)c(C)c1,x,-24.6,7.0,-3.9,x
COc1cc(CCC(=O)OCC(=O)Nc2ccc(Br)cc2F)cc(OC)c1OC,-11.4,-18.9,9.6,-4.4,x
O=C(/C=C/c1ccc(F)cc1)NC(=S)NNC(=O)c1cnccn1,-81.2*,-90.2*,-1.8,21.3,u
Cc1cc(=O)n2nc(N3CCC(C(=O)NCc4ccc(Cl)cc4)CC3)sc2n1,x,-65.3*,-0.5,-14.7,x
COC(=O)c1sccc1NC(=S)Nc1ccc(F)cc1F,x,-17.3,-1.6,6.2,-9.4%
O=C1C(NS(=O)(=O)c2cccs2)=C(N2CCN(Cc3ccccc3)CC2)C(=O)c2ccccc21,x,-71.7*,-1.7,-3.0,-8.4%
CCOc1ccc(CN2CCN(Cc3cc4ccccc4o3)CC2CCO)cc1 (stereo unspecified),-7.2,-3.6,-47.6,-106.9*,x
COc1ccc(-c2cc(C#N)nc(Cl)n2)cc1,-3.8,-13.4,-5.8,-80.2*,u
COc1ccc(C(CCNCc2ccc(OC(C)C)cc2)C(C)C)cc1 (stereo unspecified),8.2,4.0,23.1,-23.0,-5.1%
Cc1nn(C)cc1/C=N\NC(=O)c1ccc(Cn2cc(Cl)cn2)cc1,-15.3,-16.6,2.1,6.8,4.9%
Cc1c(C)c2c(OCC(=O)N3CCC(O)CC3)cc3c(c2oc1=O)CCC(C)(C)O3,-18.5,-19.0,-8.3,7.6,x
CCCCNC(=O)c1cc(C)nc2ccccc12,2.9,7.2,-0.7,-0.8,4.0%
CCCN1CCC(=O)N([C@H](CSc2ccc(OC)cc2)Cc2ccccc2)CC1,-11.5,-11.3,7.5,-100.6*,-17.0%
CC1CCCC(NC(=O)COC(=O)c2ccccc2NC(=O)c2ccco2)C1C (stereo unspecified),2.9,-1.9,-6.9,-4.7,u
COc1ccc2c(c1OC)C[N+]1([O-])CCc3cc4c(cc3C1C2)OCO4 (stereo unspecified),6.7,-0.3,1.0,0.1,0.0%
O=C(CSc1nnc(-c2ccc(C(F)(F)F)cn2)o1)Nc1cccc(Cl)c1,u,-71.1*,1.8,12.7,7.0%
CC(C)CC(=O)Nc1ncc([N+](=O)[O-])s1,-0.9,5.1,0.2,14.0,-10.7%
COc1cc2c(C#N)c(N3CCCCC3)nc(N)c2c(N)n1,-7.9,-14.6,-6.6,-16.4,u
NC(=S)NN=C1CSSC1,-89.2*,-93.9*,6.1,14.7,x
O=C(Oc1ccc(C(=S)N2CCOCC2)cc1)c1ccc([N+](=O)[O-])cc1[N+](=O)[O-],9.2,-3.1,-8.0,-5.6,x
COc1cc(/C=C2/SC(=Nc3ccc(O)cc3)NC2=O)cc(OC)c1O,0.0,-70.5*,2.8,-6.9,u
COC(=O)C(CC(C)C)NC(=O)c1ccc([N+](=O)[O-])cc1 (stereo unspecified),4.6,5.1,-22.2,-11.4,2.1%
CN(C)CCCN(C(=O)CCc1ccccc1)c1nc2c(F)cccc2s1,-11.5,-8.7,-30.6,-70.7*,0.1%
SMILES,CtBP-E1A inh,Six1-Eya2 inh,KCNH2 WT inh,KCNH2 3.1 inh,JMJD2E inh
Cc1ccc(C(=O)N/C(=C\c2ccco2)C(=O)NCCCn2ccnc2)cc1,-17.9,-76.7*,-20.6,u,4.9%
COc1ccccc1C1CC(c2cccs2)=Nc2ccccc2S1 (stereo unspecified),-10.3,-17.7,3.7,0.8,-1.9%
COc1cccc(CC(O)CC2c3c(cc4c(c3OC)OCO4)CCN2C)c1 (stereo unspecified),x,-4.7,33.9,-70.7*,x
CN1CCN(C(c2ccc(C(F)(F)F)cc2)c2ccc3cccnc3c2O)CC1 (stereo unspecified),-84.1*,u,-2.3,-0.3,x
CCOc1ccc(CN2CCN(Cc3nc(C(C)C)cs3)CC2CCO)cc1 (stereo unspecified),-0.2,-2.1,x,-96.1*,11.1%
Cc1ccc(C(=O)N/C(=C/c2ccco2)C(=O)NCCCn2ccnc2)cc1,-12.0,u,u,-92.6*,6.6%
CN1CCN(C(c2cccc(C(F)(F)F)c2)c2nnnn2C(C)(C)C)CC1 (stereo unspecified),-3.1,5.7,-7.9,2.0,5.8%
COc1ccccc1OCC(=O)N/N=C/c1cccc2cccnc12,-86.1*,-74.4*,-10.2,x,x
c1ccc(-c2nnc(-c3ccccn3)nc2NC2CCCCC2)cc1,-94.7*,-84.5*,5.6,12.2,u
COc1ccc(/C=C/C(=O)Oc2ccc(C)cc2)cc1,-70.2*,-1.9,-4.6,-13.0,x
COc1cc(C(c2nnnn2C2CCCC2)N2CCN(C(=O)c3ccco3)CC2)cc(OC)c1OC (stereo unspecified),-0.1,6.6,1.0,-0.5,x
CCOc1ccc(NC(=O)NCCN2CCN(c3cccc(C)c3C)CC2)cc1,3.0,-0.2,35.9,-88.8*,x
Cc1cccc(C)c1NC(=O)Cn1nnnc1N,2.7,4.6,-3.9,-90.8*,10.6%
NCCc1nnc(SCC(=O)Nc2cccc(Cl)c2)o1,x,-0.7,-11.8,-6.0,x
Cc1nn2c(N3CCN(CCO)CC3)c3c(nc2c1-c1ccccc1)CCCC3,-1.8,0.8,1.8,-94.3*,4.6%
CCN(CC)CCOC(=O)C1(c2ccccc2)CCOCC1,11.2,-0.7,-3.8,-3.6,5.1%
Cc1cc(=O)oc(C)c1C(=O)NCc1ccccn1,u,-81.1*,4.6,-8.0,-5.7%
COc1cccc(OCC(O)CN2CCN(c3ccc(F)cc3)CC2)c1 (stereo unspecified),-3.9,-12.1,26.9,-10.4,x
O=C(CNC(=S)N(CCCN1CCOCC1)Cc1cccs1)NCc1ccccc1Cl,x,14.5,-112.6*,-123.0*,x
COc1ccc(OCCCC(=O)Nc2nc(-c3ccccn3)cs2)cc1,-26.2,-23.9,-7.4,-24.8,-12.8%
COC(=O)CSc1nnc(C)n1-c1ccc(C)cc1,3.9,0.4,-1.6,1.6,5.9%
CN1C=C/C(=C\c2cc[n+](C)c3ccccc23)c2ccccc21,-8.3,-20.8,-12.0,2.7,3.98µM*
O=C(Oc1ccc(Br)cc1C(=S)N1CCOCC1)c1ccc([N+](=O)[O-])cc1[N+](=O)[O-],u,-94.3*,-13.2,-8.0,x

# Bioassay records: PubChem BioAssay, National Center for Advancing Translational Sciences (NCATS)
